Among the data in PubChem BioAssay (NCI) are growth values, retold here.

The panel holds about 83,000 compounds, 20% with a hit somewhere; the sample as a whole holds those more often.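 A percent growth of 40 corresponds to 60% growth inhibition; 0 means no net growth; -100 means all cells died. Active threshold: below 10.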 Unmarked numbers belong to inactive results. Activity calls are given as the source filed them.

What all share (assay): NCI-60 one-dose screen, 48 h (100 = growth as untreated, 0 = no growth, -100 = all killed)
Holding throughout (conditions): 10 µM unless noted

Assay [1] has as its system SK-MEL-2 melanoma.
The subject of assay [2] is EKVX NSCLC.
Assay [3] has as its system SN12C renal.
Assay [4] has as its system UO-31 renal.
The test system of assay [5] is TK-10 renal.
Assay [6] has as its system ACHN renal.
The subject of assay [7] is A498 renal.
The test system of assay [8] is CCRF-CEM leukemia.
The subject of assay [9] is MOLT-4 leukemia.
Assay [10] concerns SR leukemia.

`C#C[C@@]1(O)[C@@H](CO)O[C@@H](n2cc(I)c3c(N)ncnc32)[C@@H]1O`: the growth was -27.6% (active) in [1]; -19.2% (active) in assay [2]; 6.87% (active) in assay [3]; -14.8% (active) in [4]; 23.4% in [5]; 5.08% (active) in [6]. Moreover, the growth in [7] was -86.5% (active); in assay [8] it was 6.77% (active); in [9], -18.8% (active); in assay [10], -1.14% (active).

For `Clc1ccc2c(NCCCNC3CCCCC3)ccnc2c1`, the growth was 107% in assay [1]; 66.2% in assay [2]; 97% in [3]; 83% in assay [4]; 111% in [5]; 116% in assay [6]. Besides, the growth was 98.9% in [7], 67.7% in assay [8], 6.38% (active) in assay [9] and 46.8% in [10].

As to `C#C[C@@]1(O)[C@@H](CO)O[C@@H](n2cc(Cl)c3c(N)ccnc32)[C@@H]1O`, the growth is 76.9% in assay [1]; 89.7% in [2]; 78.8% in assay [3]; 72.2% in assay [4]; 122% in assay [5]; 64.8% in [6]. The growth in assay [7] is 87.7%; in assay [8], 58.4%; in assay [9], 45.6%; in assay [10] it was 68.9%.

As for `COc1ccc(-c2nnc(N3CCN(C(=O)CN4CCN(c5ccccc5)CC4)CC3)nc2-c2ccc(OC)cc2)cc1`, the growth in assay [1] was 38.1%; in assay [2], 13%; in [3] it was 7.79% (active); in assay [4] it was 26.9%; in assay [5], 55.3%; in [6], 26.1%. Also, the growth in [7] was 48%; in assay [8], 9.28% (active); in assay [9] it was -25.7% (active); in assay [10] it was -32.5% (active).

As to `O=C(NCc1ccccc1)c1ccc2c(c1)NC(=O)[C@@H]1CCCN21`, the growth in assay [1] is 99%; in [2], 101%; in [3], 105%; in assay [4] it was 90.9%; in [5], 93.8%; in assay [6], 98.7%. Besides, the growth was 70.3% in assay [7], 116% in assay [8], 113% in assay [9] and 106% in [10].

Take `CN(C)CCCn1c2c(c3cc(-c4cccc(S(N)(=O)=O)c4)ccc3c1=O)C(=O)c1ccccc1-2`: the growth in assay [1] is 124%; in [2] it was 88.6%; in [3], 78.3%; in [4], 72.9%; in assay [5] it was 99.5%; in [6], 57.2%. The growth in assay [7] is 96.4%; in assay [8], 18.8%; in assay [9] it was 8.99% (active); in assay [10] it was -5.99% (active).

For `C=C(C)[C@@H]1CC[C@]2(C(=O)NCCCO)CC[C@]3(C)[C@H](CC[C@@H]4[C@@]5(C)CCCNC(C)(C)[C@@H]5CC[C@]43C)[C@@H]12`, the growth is 94.1% in assay [1]; 77.5% in assay [2]; 70.9% in assay [3]; 56.1% in assay [4]; 91.2% in assay [5]; 89.5% in assay [6]. Also, the growth in [7] was 95.8%; in assay [8] it was 60.4%; in assay [9], 30.5%; in [10], -19.5% (active).

Take `CCC[S@](=O)c1ccc2nc(NC(=O)OC)[nH]c2c1`: the growth in [1] was 99.2%; in [2] it was 95.3%; in assay [3], 100%; in [4], 96.8%; in assay [5], 91.7%; in assay [6], 103%. In addition, the growth in assay [7] was 95.1%; in assay [8] it was 96.2%; in assay [9] it was 79.6%; in assay [10] it was 75.3%.

Regarding `COc1ccc2[nH]c(=O)c(/C=C/C(=O)c3ccccc3OC)cc2c1`, the growth is -2.52% (active) in assay [1]; 37.8% in [2]; 8.57% (active) in [3]; 23.6% in [4]; 42% in [5]; 38.8% in assay [6]. Further, the growth in assay [7] was 21.7%; in assay [8], 7.53% (active); in [9], 10.9%; in assay [10] it was 2.69% (active).

Consider `OCCNc1nc(NCCO)nc(Nc2ccc(C3=NN(c4cc(Cl)cc(Cl)c4)C(c4ccc(C(F)(F)F)cc4)C3)cc2)n1` (stereo not given), for which the growth in assay [1] is 45.9%; in assay [2], 49.4%; in [3], 59.6%; in [4], 42.2%; in [5], 33.1%; in assay [6], 29.6%. Besides, the growth is 67.7% in assay [7], -6.5% (active) in assay [8], 7.9% (active) in [9] and 4.83% (active) in [10].

In the case of `C#Cc1ccccc1NC(=O)c1sc2nc3c(cc2c1N)CCCCCC3`, the growth in assay [1] is 85.4%; in assay [2], 69.5%; in assay [3], 58.5%; in [4] it was 50.1%; in [5], 63.2%; in assay [6], 31.1%. In addition, the growth in [7] is 68.5%; in assay [8] it was 60.7%; in assay [9], 67.1%; in [10] it was 12.3%.

In the case of `C=CCn1c(SCC(=O)Nc2ccc(C(=O)/C=C/c3cc(OC)c(OC)c(OC)c3)cc2)nnc1-c1ccccc1`, the growth is 101% in assay [1]; 95.8% in [2]; 93.1% in [3]; 78.3% in [4]; 108% in assay [5]; 103% in assay [6]. Moreover, the growth in assay [7] is 87.5%; in assay [8], 57.1%; in [9] it was 76.9%; in assay [10] it was 32.5%.

On to `c1ccc(-c2cn3ccnc3c(-c3ccc4c(c3)ncn4C3CCCCC3)n2)cc1`, for which the growth in assay [1] is 106%; in assay [2], 97.5%; in assay [3], 95.2%; in assay [4], 79.1%; in [5], 106%; in assay [6] it was 104%. Also, the growth in [7] is 106%; in assay [8], 88.3%; in assay [9], 60.3%; in assay [10] it was 55.4%.

Regarding `N#Cc1c(-c2ccc(F)cc2)nc(N/N=C/c2c[nH]c3ccccc23)nc1N1CCOCC1`, the growth in assay [1] was 53.4%; in [2], 56.1%; in [3], 82.2%; in assay [4], 34.5%; in [5], 89.9%; in assay [6], 43.4%. The growth in [7] is 25.6%; in assay [8], 40.5%; in assay [9], 22%; in [10] it was 6.49% (active).

`Nc1c(C(=O)Nc2ccccn2)sc2nc3c(cc12)CCCC3`: the growth in [1] was 35.1%; in assay [2], 55.2%; in [3], 50.1%; in assay [4], 61.6%; in assay [5] it was 97.5%; in assay [6], 69.8%. Besides, the growth in [7] was 48.3%; in assay [8], 36.9%; in assay [9] it was 29.8%; in assay [10], 9.84% (active).

With `COc1cc2c(Nc3ccc(NC(=O)Nc4ccc(Cl)c(C(F)(F)F)c4)c(Cl)c3)ncnc2cc1OCCCN1CCN(C)CC1`, the growth in assay [1] was -37.9% (active); in assay [2], 52.5%; in [3] it was 18.6%; in assay [4], 54.9%; in assay [5] it was 20.5%; in assay [6], 35%. Further, the growth in [7] is 39.7%; in [8], -15.4% (active); in assay [9], -43.7% (active); in assay [10], -40.5% (active).

As to `CCOC(=O)C1=C(C)n2nc(CC#N)c(C#N)c2NC1c1ccc(CC)cc1` (stereo not given), the growth was 106% in [1]; 82.4% in [2]; 100% in [3]; 65.4% in assay [4]; 109% in assay [5]; 98.7% in assay [6]. The growth in [7] was 104%; in assay [8], 101%; in assay [9] it was 104%; in assay [10], 104%.

For the compound `Cc1ccccc1NC(=O)c1sc2nc(C)c(C(C)O)cc2c1N` (stereo not given), the growth was 34.4% in [1]; 75.7% in assay [2]; 51.3% in [3]; 69.6% in [4]; 51.5% in assay [5]; 78.3% in assay [6]. Further, the growth in assay [7] was 47.9%; in assay [8], 45.7%; in [9] it was 32.6%; in assay [10], 4.46% (active).

For `O=c1cc(/C=N\Nc2nc(-c3ccc(Cl)cc3Cl)cs2)c2cc(Cl)ccc2o1`, the growth in assay [1] is 92.9%; in assay [2] it was 79.3%; in [3], 95%; in assay [4], 70.4%; in [5], 120%; in [6] it was 97.7%. Besides, the growth is 101% in [7], 97.3% in [8], 98.1% in [9] and 80.7% in assay [10].

Turning to `COc1cc(C2=NN(C=O)C(c3cccc(Nc4ccnc5cc(C(F)(F)F)ccc45)c3)C2)cc(OC)c1OC` (stereo not given), the growth was 70.7% in [1]; 61.5% in [2]; 62.4% in assay [3]; 37.6% in assay [4]; 46.5% in assay [5]; 65.5% in assay [6]. In addition, the growth in assay [7] was 65.4%; in assay [8], 37.5%; in assay [9], 21.5%; in [10], 32.3%.

For `CC(=O)Oc1ccc(O)cc1`, the growth in assay [1] is 87.2%; in [2], 103%; in [3], 99.9%; in [4], 91.2%; in assay [5], 112%; in assay [6], 97.8%. Moreover, the growth in [7] was 100%; in assay [8], 64.3%; in assay [9], 4.64% (active); in assay [10], 87.7%.

In the case of `CCCCc1n(Cc2ccc3ccccc3c2)c2ccccc2[n+]1Cc1ccc2ccccc2c1`, the growth in [1] is -73.5% (active); in assay [2] it was -84.6% (active); in assay [3] it was -92.3% (active); in assay [4], -90.3% (active); in [5], -87.1% (active); in assay [6], -91.4% (active). The growth in assay [7] was -92.7% (active); in [8] it was -48.2% (active); in assay [9], -60.9% (active); in [10], -54.1% (active).

Turning to `Nc1ccc(C2=NN(C(=O)c3cc(-c4ccc(Cl)cc4)nc4ccccc34)C(c3ccccc3)C2)cc1` (stereo not given), the growth in assay [1] is 37.1%; in assay [2] it was 40.4%; in [3], 51.2%; in assay [4], 49.5%; in assay [5], 58.5%; in assay [6] it was 51.5%. Besides, the growth was 30% in assay [7], 24.1% in [8], 41.2% in assay [9] and 25.9% in [10].

Take `COc1cc(/C=C/CO)cc(OC)c1O[C@@H]1O[C@H](CO)[C@@H](O)[C@H](O)[C@H]1O`: the growth in assay [1] was 108%; in assay [2], 95%; in [3], 96.8%; in [4], 97.1%; in assay [5], 98.7%; in assay [6] it was 109%. For the same compound, the growth in [7] is 77.2%; in assay [8], 96.2%; in assay [9] it was 94.8%; in [10] it was 95.2%.

Consider `O=C(O)COc1ccc2c(=O)c3sc4c(=O)c5ccccc5c(=O)c4c3c(=O)c2c1`, for which the growth in assay [1] was 25.5%; in [2], 78.9%; in assay [3], -11.6% (active); in assay [4] it was 43.5%; in assay [5], 74.8%; in assay [6], 62.7%. Further, the growth was -86.9% (active) in assay [7], 56.8% in assay [8], 45.1% in assay [9] and 26.6% in assay [10].

For the compound `COc1cc(NCC(=O)Nc2cc(Nc3ccc(C)cc3)ncn2)c(Cl)c(OC)c1Cl`, the growth in assay [1] is 103%; in [2], 82.1%; in assay [3], 88.1%; in assay [4] it was 62.1%; in assay [5], 121%; in assay [6], 92.6%. In addition, the growth in [7] was 84.9%; in [8] it was 81.8%; in [9] it was 60.8%; in assay [10], 78.9%.
